The results in this text go back to PubChem BioAssay.

The term viability denotes a read-out of living cells in per cent, often relative to untreated cells.

Values without a mark were called inactive. The source made the active and inactive calls.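 The calls were made as follows: active = normalized viability below 100% at a tested concentration; inactive = the rest.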

The nature of the experiment: ovarian cancer cell viability with rucaparib, profiling panel, oncology-focused library, rucaparib conditional (AID 1508598). The note with it: patient-derived ovarian cancer cells, CellTiter-Glo viability, 144 h; at 0.313 µM; OCI-P5x cells; with rucaparib 20 µM; hits give low values; 100% = cells with rucaparib alone.
`CC1(C)CNc2cc(NC(=O)c3cccnc3NCc3ccncc3)ccc21`: the viability was 142%. Under `O=C(Nc1ccccc1-c1cn2c(CN3CCNCC3)csc2n1)c1cnc2ccccc2n1` stands 113%; under `Cc1cnc(NC(=O)Nc2cc(Br)c(C)cc2OC[C@@H]2CNCCO2)cn1`, 73.6% (active). For the compound `N#Cc1c(NC(=O)c2cccc3ccccc23)sc2c1CCCC2`, the viability was 105%.

For `COc1ccc(-c2ccc3c(N4CCOC[C@@H]4C)nc(N4CCOC[C@@H]4C)nc3n2)cc1CO`, the viability was 34.3% (active).

`Nc1nc(Nc2ccc(S(N)(=O)=O)cc2)nn1C(=O)c1c(F)cccc1F`: the viability was 90.8% (active). Under `Cc1ccc(F)c(NC(=O)Nc2ccc(-c3cccc4[nH]nc(N)c34)cc2)c1` stands 91.5% (active). Under `COc1ccc(-c2ccc3c(N4CCOCC4)nc(N4C[C@@H](C)O[C@@H](C)C4)nc3n2)cc1CO` stands 95.5% (active); under `N#CCNC(=O)c1ccc(-c2ccnc(Nc3ccc(N4CCOCC4)cc3)n2)cc1`, 90.7% (active).

In the case of `COC(=O)c1ccc2c(C(=Nc3ccc(N(C)C(=O)CN4CCN(C)CC4)cc3)c3ccccc3)c(O)[nH]c2c1`, the viability was 87% (active). For `COc1cc2nccc(Oc3ccc(NC(=O)Nc4cc(C)on4)c(Cl)c3)c2cc1OC` the value was 88.2% (active).
